Source: PubChem BioAssay (NCI)
About 83,000 compounds went through this panel and 20% of them were active in at least one assay; those are over-represented in the sample as a whole.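 Percent growth is the endpoint: 0 to 100 indicates growth inhibition (40 means 60% inhibition), 0 means no net growth, and negative values indicate cell death.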 A number with no mark means an inactive call. Activity calls are given as the source filed them. Rule for the calls: active = growth percent below 10; inactive = the rest.

Key:
Test in all cases: NCI-60 one-dose screen, 48 h (100 = growth as untreated, 0 = no growth, -100 = all killed)
Settings in all cases: 10 µM unless noted
DU-145 prostate = test system: DU-145 prostate
K-562 leukemia = test system: K-562 leukemia
MALME-3M melanoma = test system: MALME-3M melanoma
MDA-MB-231 breast = test system: MDA-MB-231 breast
RXF 393 renal = test system: RXF 393 renal
SF-268 CNS = test system: SF-268 CNS
SF-295 CNS = test system: SF-295 CNS
SF-539 CNS = test system: SF-539 CNS
UACC-257 melanoma = test system: UACC-257 melanoma
M14 melanoma = test system: M14 melanoma
HCT-15 colon = test system: HCT-15 colon
HT29 colon = test system: HT29 colon
SNB-75 CNS = test system: SNB-75 CNS
SNB-19 CNS = test system: SNB-19 CNS
U251 CNS = test system: U251 CNS
PC-3 prostate = test system: PC-3 prostate
SK-MEL-5 melanoma = test system: SK-MEL-5 melanoma
UACC-62 melanoma = test system: UACC-62 melanoma
LOX IMVI melanoma = test system: LOX IMVI melanoma
SK-MEL-28 melanoma = test system: SK-MEL-28 melanoma

Compound	growth (DU-145 prostate)	growth (K-562 leukemia)	growth (MALME-3M melanoma)	growth (MDA-MB-231 breast)	growth (RXF 393 renal)	growth (SF-268 CNS)	growth (SF-295 CNS)	growth (SF-539 CNS)	growth (UACC-257 melanoma)	growth (M14 melanoma)	growth (HCT-15 colon)	growth (HT29 colon)	growth (SNB-75 CNS)	growth (SNB-19 CNS)	growth (U251 CNS)	growth (PC-3 prostate)	growth (SK-MEL-5 melanoma)	growth (UACC-62 melanoma)	growth (LOX IMVI melanoma)	growth (SK-MEL-28 melanoma)
COc1cc2nc(-c3ccc(C(F)(F)F)cc3)cc(OCCCN3CCCC3)c2cc1OC	41.7%	24.6%	51.2%	25.7%	44.4%	45.5%	-28.3% (active)	45.8%	22.7%	-38.4% (active)	13.1%	20.9%	-19% (active)	67.5%	50.6%	41.7%	-18.2% (active)	-25% (active)	-53.1% (active)	71.9%
CCCCCN1C=C/C(=C\C(=O)n2ccc3ccccc32)c2ccccc21	101%	75%	81.7%	93.2%	103%	92.5%	87.7%	102%	97.9%	92%	98.4%	80.6%	90.9%	106%	91.1%		97.3%	67%	92%	104%
COc1cc2c(-c3cc4c(cc3CNCCc3ccc5c(c3)OCO5)OCO4)cccc2c(OC)c1O	95.8%	20%	103%	69.4%	74.9%	68%	92.2%	88.4%	96.1%	84.4%	59.4%	92%	44.9%	87.4%	75.1%	60.9%	78.8%	79.1%	72.8%	97.6%
NS(=O)(=O)c1ccc(Cn2c(SCC(=O)N/N=C/c3ccccc3O)nc3ccccc3c2=O)cc1	72.5%	36.6%	59%	30.1%	72.2%	38.2%	65.9%	54.3%	70.6%	42%	75%	86.3%	84.3%	55.6%	43.1%	67.9%	58.1%	38.1%	16.1%	57.7%
N#Cc1c(NC(=O)NCc2ccccc2)sc2c1CCCC2	10.1%	14%	47.5%	18.8%	0.0173% (active)	46.9%	21%	-1.85% (active)	68%	10.6%	20.3%	12.8%	27%	34.1%	26.1%		13.3%	39.3%	24%	64.9%
COc1ccc2[nH]c(=O)c(CN3CCN(c4nccc(-c5ccc(Cl)cc5)n4)CC3)cc2c1	98.9%	70.4%	92.9%	85%	90.3%	90.5%	98.4%	89.8%	82.6%	102%	91.8%	78.2%	99.9%	78.8%	81.2%	73.6%	94.6%	94.4%	99.6%	95.8%
Nc1c(C(=O)Nc2cccc3cnccc23)sc2nc3c(cc12)C(=O)CCC3	103%	46.3%	88.3%	83.4%	92.2%	96.4%	74.9%	93.6%	95.6%	74.6%	70.9%	79.9%	88.5%	66.6%	95.7%	75.9%	47.6%	43.1%	91.6%	85.1%
O=C1c2ccc3c4c(ccc(c24)C(=O)N1CCCNCc1ccccc1)C(=O)N(CCCNCc1ccccc1)C3=O	-93.6% (active)	-47.9% (active)	-58.5% (active)	-8.41% (active)	-88.8% (active)	-71.4% (active)	-39.7% (active)	-69.6% (active)	-95.2% (active)	-76% (active)	-57.7% (active)	-63.5% (active)	-97.2% (active)	-75.5% (active)	-87.7% (active)	-65.4% (active)	-99.2% (active)	-71.1% (active)	-75.6% (active)	-95.9% (active)
